Screens: PubChem BioAssay, National Center for Advancing Translational Sciences (NCATS)
GPT2 inh: blocks human glutamate pyruvate transaminase 2. 100,000 tested, 0.25% active. Potency, µM (highest dose often 57.7 µM), without a hit: at the highest dose activity change, negative = inhibition, most hits filed as inhibitors. AID 1671188. Q8TD30. Recombinant GPT2, coupled pyruvate oxidase/HRP Amplex Red fluorescence; also: nearly all actives have a fitted effect of over 60% in size
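GPT2 10ng/uL, a-KG 250uM, L-Ala 2mM, HEPES pH7.5 + 0.0001% Tween; 30 min RT. Then Amplex mix (PO/HRP/ThPP), 30 min RT dark, fluorescence. AOA 50uM used as positive control.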
FLuc inh: inhibitors of firefly (Photinus pyralis) luciferase; P08659; purified P. pyralis luciferase, luminescence, biochemical; Potency, µM (top dose mostly 115 µM), usual class: inhibitors; 76,000 tested, 2.5% active; also: nearly all actives have a fitted effect of over 65% in size
Target sequence (P08659 whole entry, looked up): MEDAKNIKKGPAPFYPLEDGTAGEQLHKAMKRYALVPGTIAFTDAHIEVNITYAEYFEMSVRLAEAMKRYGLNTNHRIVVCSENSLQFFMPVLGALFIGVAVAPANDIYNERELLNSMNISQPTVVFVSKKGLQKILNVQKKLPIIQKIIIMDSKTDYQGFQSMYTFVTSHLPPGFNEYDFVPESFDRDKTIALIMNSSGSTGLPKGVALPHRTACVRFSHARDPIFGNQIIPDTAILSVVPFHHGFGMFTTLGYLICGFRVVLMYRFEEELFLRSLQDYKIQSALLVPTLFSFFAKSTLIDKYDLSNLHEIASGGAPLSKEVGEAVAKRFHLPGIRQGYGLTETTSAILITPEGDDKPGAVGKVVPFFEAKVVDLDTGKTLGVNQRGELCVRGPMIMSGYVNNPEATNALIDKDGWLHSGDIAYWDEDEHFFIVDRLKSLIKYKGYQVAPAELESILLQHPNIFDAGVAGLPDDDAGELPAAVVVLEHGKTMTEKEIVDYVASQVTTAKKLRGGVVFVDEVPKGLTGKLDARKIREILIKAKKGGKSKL
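Purified P. pyralis luciferase (10nM final) in 50mM Tris acetate pH 7.5, 10mM Mg acetate, 0.01% Tween-20, 0.05% BSA with 10uM D-luciferin and 10uM ATP. Compounds titrated qHTS. Luminescence imaged on CCD.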
NPR1 antag: blocks ANP-stimulated signaling of human Npr1 receptor; HEK293 hNpr1 GloSensor cGMP, ANP-stimulated luminescence; 76,000 tested, 1.6% active; Potency, µM (doses to about 46.3 µM), for inactives: at the top dose activity change, negative = inhibition, usual class: inhibitors; P16066; calls by dose curve; also: nearly all actives have a fitted effect of over 60% in size
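Compound pre-incubated 30 min at room temperature on GloSensor-loaded HEK293 cells stably carrying hNpr1 and the pGS-40F cGMP biosensor. Stimulation uses hNppA at 0.1 nM final; luminescence is taken at baseline and 20 min post-agonist.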
NIH3T3 tox: cytotoxic compounds in NIH 3T3 cells; 94,000 tested, 4.3% active; Potency, µM (series often up to 96.7 µM), inactives show at the top dose activity change, negative = cytotoxicity, actives largely listed as inhibitors; AID 1345082; NIH 3T3 viability, CellTiter-Glo ATP luminescence, 48-72 h; also: nearly all actives have a fitted effect of over 55% in size
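Luminescent ATP readout (CellTiter-Glo, 10 min RT) after 48 or 72 hr compound exposure of NIH 3T3 cells seeded at 400 cells/well in 1536-well format; quantitative HTS.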
HEK cytotox: HEK 293 cell cytotoxicity | HEK 293 viability, ATP luminescence (CellTiter-Glo), 48-72 h | 94,000 tested, 6.6% active | AID 1345083 | Potency, µM (series often up to 115 µM), for inactives: top-dose activity change, negative = cytotoxicity, most hits filed as inhibitors; also: nearly all actives have a fitted effect of over 60% in size
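ATP-coupled CellTiter-Glo luminescence served as viability read-out, recorded 10 min after reagent addition at room temperature. HEK 293 cells, 250 cells/well, had been incubated with pintool-transferred compound for 48 or 72 hr at 37 degree Celsius.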
An asterisk follows results filed as active; i = inactive; ? = inconclusive; . = no result given; ! = a repeat was not active; [ ] = remark or other dose. This is a sample that favours compounds with a hit; in the whole collection about 10% have one here. Unless noted, calls follow the shape of the dose curve; as a rule, active = well fitted curve in the direction sought with a large enough effect; inconclusive = small, poorly fitted or top-dose-only effect, or another doubt; inactive = no such curve, though single readings can be large; an effect the other way counts as inactive or inconclusive. % is scaled to controls: 0 for no effect and ±100 for the full control effect; potency is read from the fitted curve at half-maximal effect.

SMILES	GPT2 inh	FLuc inh	NPR1 antag	NIH3T3 tox	HEK cytotox
CCc1cnc(N)nc1N1CCC(Oc2ccc(F)cc2)CC1	-7.9%	i	-15.4%	?	?
COc1ccc(Nc2ncc(-c3cnn(C)c3)c3c2OCC3)cc1	-12.2%[88.5 µM]	25.1µM*	6.2%[70.6 µM]	?	?
COc1cccc(CNC(=O)c2cc(C(C)(C)C)nc3c2cnn3C)c1	-8.1%	.	.	?	?
Cc1cccc(NC(=O)C2CCN(C(=O)c3ncn4c3COC(c3ccc(F)cc3)C4)CC2)c1C (centres undefined)	i	?	-2.4%	i	6.5%
COc1ccc(C(=O)N2CC(Oc3ccc(F)cc3C)C2)cc1	-11.8%[88.5 µM]	i	-2.9%[70.6 µM]	?	?
O=C1CC2(CCN(C(=O)c3ccc(Cl)cc3)CC2)Oc2cc(Cl)ccc21	i	.	.	?	?
Cc1ccc(CC2CCOC3(CCN(C(=O)c4cccs4)CC3)C2)cc1 (centres undefined)	-16.1%	i	?	?	44.7µM*
CCCCn1c(=O)c(C(=O)NCc2ccc(C(F)(F)F)cc2)nc2cccnc21	-11.1%	.	.	?	?
Cc1cc(F)ccc1OC1CN(Cc2ccsc2)C1	-1.3%[88.5 µM]	i	-0.6%[70.6 µM]	?	?
O=C(NC1CCN(c2cc(-c3ccc(Cl)cc3)[nH]n2)C1)c1ccccc1Br (centres undefined)	-26.9%	i	?	35.5µM*	28.2µM*
Cc1ccc(OCC(=O)N2CCOc3ccc(CN4CCOCC4)cc3C2)cc1	-6.4%	.	.	-29.7%	-28.3%
O=C(c1ccc(Cl)cc1)N1CCC(n2cc(-c3nc(-c4ccccc4)no3)nn2)C1 (centres undefined)	i	?	?	-54.5%	22.4µM*
O=C(NCc1cccc(C(F)(F)F)c1)c1ccc2oc(-c3ccncc3)nc2c1	i	.	.	-15.9%	?
COc1ccccc1N1CCN(C(=O)c2noc(-c3ccc(C)cc3)n2)CC1	i	i	-5.8%	?	-24.7%
CC(C)(C)C(=O)N1CCN(Cc2ccccc2-c2cccnc2)CC1	i	.	.	-28.9%[138 µM]	100µM*
O=C(Nc1ccc(F)cc1)c1cccn2nccc12	0.7%[88.5 µM]	?	-20.7%[70.6 µM]	-15.4%[138 µM]	i
COc1cccc(-c2cccc(C(=O)N3CCCC3C(=O)NCc3ccc(F)cc3)c2)c1 (centres undefined)	1.4%	.	.	?	?
O=C(NCc1ccccc1C(F)(F)F)C1CCCN(c2cnn(Cc3ccccc3)c(=O)c2)C1 (centres undefined)	i	i	-19.4%	?	44.7µM*
O=C(NCc1ccc2c(c1)OCO2)C1CCN(c2nccc(Nc3ccccc3Cl)n2)CC1	0.1%	.	.	35.5µM*	28.2µM*
CCOC(=O)C1(Cc2cccc(OC)c2)CCCN(C(=O)COc2ccccc2)C1 (centres undefined)	-3.5%	35.5µM*	-2.0%	-13.4%	?
COc1ccc(-c2ccc3c(n2)CN(Cc2ccccc2F)C(=O)CO3)cc1OC	2.3%[88.5 µM]	i	-16.4%[70.6 µM]	25.1µM*	50.1µM*
Cc1cc(CN2CCC(Cc3ccc(F)cc3)CC2)n(C)n1	-11.8%	i	?	?	39.8µM*
Cc1c(-c2ccccc2F)[nH]c2ccc(CNC(=O)CCc3cnccn3)cc12	?	?	-3.7%	?	?
O=C(C1CCOCC1)N1CCC2(CC1)NCCc1c2[nH]c2ccccc12	-10.3%	i	3.6%	-21.7%	-5.7%
Cc1ccc(C)c(NC(=O)C2CCN(C(=O)c3ncn4c3COC(c3ccc(F)cc3)C4)CC2)c1 (centres undefined)	-5.5%	28.2µM*	-17.1%	-18.8%	-13.6%
SMILES	GPT2 inh	FLuc inh	NPR1 antag	NIH3T3 tox	HEK cytotox
Cc1ncsc1CN1CCCCCCNC(=O)[C@@H]2C[C@@H](C(=O)N3CCc4ccccc4C3)C[C@@H]21	1.5%	i	-17.7%	-19.1%	89.1µM*
O=C(Nc1nc2c(s1)CCC2)C1CC(=O)N(c2n[nH]c3cc(Br)ccc23)C1 (centres undefined)	i	i	-26.8%	17.8µM*	?
O=C(NCc1cc(F)cc(F)c1)c1ccc(N2CC3CC(C2)[C@H]2CCCC(=O)N2C3)nc1 (some centres undefined)	i	i	0.9%	-25.4%	-8.6%
CC(C)Oc1cccc(-c2ccc(C(=O)N(C)C)cc2)c1	2.8%	?	-2.0%	?	35.5µM*
Oc1ccc(C(O)CNCCCCCCNCC(O)c2ccc(O)c(O)c2)cc1O (centres undefined)	-20.3%	.	.	.	.
O=C(c1ccccn1)N1CCCC(CN2CCCC2)CC1 (centres undefined)	1.4%	i	-1.2%	i	i
COC(=O)NC1CCCN(Cc2cccc(-c3ccc(C)c(Cl)c3)c2)C1 (centres undefined)	i	.	.	?	44.7µM*
CCN(CC)Cc1ccc2c(c1)CN(C(=O)c1cncc(Br)c1)CCO2	-7.2%	i	-12.1%	-20.0%	-16.6%
CCN1c2cc(C(=O)Nc3ccc(C(C)C)cc3)ccc2C(=O)N2CCCCCC21 (centres undefined)	i	i	4.1%	22.4µM*	?
Cc1oc2ccn(Cc3ccccc3F)c(=O)c2c1C(=O)NCc1cc(F)cc(F)c1	i	i	-4.3%	?	35.5µM*
c1ccc(CC2=NOC3(CCN(Cc4c[nH]c5ccccc45)CC3)C2)cc1	-7.4%	.	.	31.6µM*	50.1µM*
O=C1CC2(CCN(Cc3ccsc3)CC2)Oc2ccccc21	-1.9%[88.5 µM]	44.7µM*	10.4%[70.6 µM]	?	?
COc1ccc(CCN(Cc2ccccc2F)CC2(O)CCCNC2)cc1 (centres undefined)	-13.0%	i	-24.5%	25.1µM*	25.1µM*
OC[C@@H]1CN(C2CCCC2)C[C@H]1c1nc(-c2ccncc2)no1	i	25.1µM*	-2.3%	-12.3%	i
COc1ccc(CN2C(=O)COC[C@H]2C(=O)Nc2ccc(OC)c(OC)c2)cc1OC	i	i	-1.9%	-0.5%	-1.1%
O=[S+]([O-])(c1ccccc1)N1CC2(CCCN2Cc2cccnc2)Cc2ccccc21 (centres undefined)	-15.1%	.	.	?	?
CNC(=O)c1cc(C2CC2)nc2c1c(C1CCN(C(=O)c3ccccc3C)C1)nn2C (centres undefined)	.	.	.	-0.1%	4.9%
Cn1ncc2c(C(=O)NCc3cccs3)cc(-c3ccc(C(F)(F)F)cc3)nc21	.	.	.	?	35.5µM*
CCc1noc(CC2CCOC3(CCN(S(=O)(=O)c4cc(F)ccc4C)CC3)C2)n1 (centres undefined)	0.4%	i	?	?	?
Cc1ccc(-c2cccc(CN3CCCC(N[S+](=O)([O-])c4c(C)noc4C)C3)c2)cc1Cl (centres undefined)	-8.3%	.	.	15.8µM*	12.6µM*
COc1ccc(NC(=O)NC[C@H]2COCc3nc4ccccc4n32)cc1	4.2%[88.5 µM]	89.1µM*	3.2%[70.6 µM]	?	-14.4%[172 µM]
CN(C)C(=O)c1ccc2c(c1)NC(C)(COc1ccc3[nH]ccc3c1)CO2 (centres undefined)	-1.6%[88.5 µM]	i	-13.6%[70.6 µM]	-16.0%[138 µM]	?
